Experimental data reported in PubChem BioAssay (Tox21).
Results filed as inconclusive are left out. Calls of active or inactive are those of the source. Unless noted, calls follow the shape of the dose curve; as a rule, active = well fitted curve in the direction sought with a large enough effect in the repeat runs; inconclusive = weak or mixed curves; inactive = no such curve, though single readings can be large; an effect the other way counts as inactive or inconclusive.

Key:
[1] = molecular target: Thyrotropin-releasing hormone receptor (Homo sapiens) (UniProt P34981); test: qHTS assay to identify small molecule agonists of the thyrotropin-releasing hormone receptor (TRHR) signaling pathway (AID 1346891; calls by dose curve;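 also: HEK293 cells expressing TRHR with calcium dye readout; series mostly up to about 58 µM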)
Sequence of Thyrotropin-releasing hormone receptor (Homo sapiens) (P34981 whole entry, looked up): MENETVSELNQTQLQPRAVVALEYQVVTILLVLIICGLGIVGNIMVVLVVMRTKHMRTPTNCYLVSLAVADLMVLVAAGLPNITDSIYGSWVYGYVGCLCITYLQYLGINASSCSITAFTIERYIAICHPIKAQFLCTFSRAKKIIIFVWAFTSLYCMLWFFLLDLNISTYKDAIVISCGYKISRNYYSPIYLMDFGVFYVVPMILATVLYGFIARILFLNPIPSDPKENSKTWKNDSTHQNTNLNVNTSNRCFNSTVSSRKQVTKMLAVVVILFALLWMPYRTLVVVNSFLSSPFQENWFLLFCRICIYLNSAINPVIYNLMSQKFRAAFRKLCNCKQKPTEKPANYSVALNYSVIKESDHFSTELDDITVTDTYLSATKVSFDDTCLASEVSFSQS
Outline: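 Agonist-mode calcium mobilisation screen: TRHR-transfected HEK293 cells cultured overnight (18 h), dye-loaded for 2 h at 37 °C, exposed to compounds, and monitored by fluorescence for 3 min.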

[2] = Human pregnane X receptor (PXR) small molecule agonists, qHTS cell viability counter screen (AID 1346977); also: nearly all actives have a fitted effect of over 50% in size
Outline: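 Measures live-cell protease fluorescence (CellTiter-Fluor) in PXR-Luc HepG2 cells treated 24hr with compounds at 37C. Cells had 5hr to attach before pin transfer of DMSO solutions.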

[3] = Caspase-3/7 induction in HepG2 cells by small molecules, qHTS assay (AID 1346978); also: nearly all actives have a fitted effect of over 15% in size
Outline: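 Caspase-3/7 induction was measured by Caspase-Glo 3/7 luminescence (30 min, room temperature) after a 17 hr compound exposure of wild-type HepG2 cells seeded at 2,000 per well and pre-incubated 5 hr.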

[4] = Caspase-3/7 induction in CHO-K1 cells by small molecules, qHTS cell viability counter screen (AID 1346979); also: nearly all actives have a fitted effect of over 35% in size
Outline: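 In the same wells as the caspase read, viability of compound-treated wild-type CHO-K1 cells was assessed using CellTiter-Fluor, added after 16hr at 37C and measured by fluorescence following 1hr further incubation.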

[5] = Caspase-3/7 induction in CHO-K1 cells by small molecules, qHTS assay (AID 1346980); also: nearly all actives have a fitted effect of over 15% in size
Outline: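 Luminescent Caspase-Glo 3/7 read (30min, room temperature) quantified apoptosis induction. Cells were wild-type CHO-K1, treated with compound for 17hr at 37 C and 5% CO2.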

[6] = Caspase-3/7 induction in HepG2 cells by small molecules, qHTS cell viability counter screen (AID 1346981); also: series mostly up to about 92 µM; nearly all actives have a fitted effect of over 30% in size
Outline: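 Wild-type HepG2 cells, 2,000/well, settled 5 hr at 37 C, 5% CO2 before compound addition. Viability read by CellTiter-Fluor fluorescence, reagent added after 16 hr compound exposure, then 1 hr at 37C, in the same wells as the caspase read.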

[7] = molecular target: Nuclear receptor subfamily 1 group I member 2 (Homo sapiens) (UniProt O75469); test: Human pregnane X receptor (PXR) small molecule agonists, qHTS assay (AID 1346982); also: nearly all actives have a fitted effect of over 35% in size; also: potency is read from the fitted curve at half-maximal effect
Sequence of Nuclear receptor subfamily 1 group I member 2 (Homo sapiens) (O75469 whole entry, looked up): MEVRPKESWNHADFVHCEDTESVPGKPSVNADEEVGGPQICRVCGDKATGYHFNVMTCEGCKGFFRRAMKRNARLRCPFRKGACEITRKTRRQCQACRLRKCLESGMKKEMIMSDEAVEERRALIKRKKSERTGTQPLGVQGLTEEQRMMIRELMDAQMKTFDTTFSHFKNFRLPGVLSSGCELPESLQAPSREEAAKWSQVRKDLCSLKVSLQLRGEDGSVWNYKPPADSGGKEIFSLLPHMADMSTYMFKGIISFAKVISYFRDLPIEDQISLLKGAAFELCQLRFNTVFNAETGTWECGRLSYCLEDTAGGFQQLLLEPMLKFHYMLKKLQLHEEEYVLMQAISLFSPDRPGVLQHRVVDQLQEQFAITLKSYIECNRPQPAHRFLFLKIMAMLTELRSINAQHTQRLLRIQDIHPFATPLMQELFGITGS
Outline: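 PXR-Luc HepG2 reporter cells (CYP3A4-driven luciferase) in 5% charcoal-stripped FBS medium, plated 5 h before compound addition, then treated 24 h at 37C. Luciferase read by ONE-Glo luminescence after 30 min at room temperature.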

[8] = molecular target: Cytochrome P450 2D6 (Homo sapiens) (UniProt P10635); test: Cytochrome P450 Family 2 Subfamily D Member 6 (CYP2D6) small molecule antagonists: luciferase reporter qHTS assay (AID 1671196); also: nearly all actives have a fitted effect of over 50% in size; also: potency is read from the fitted curve at half-maximal effect; as to activity change, negative = inhibition: series mostly up to about 120 µM
Sequence of Cytochrome P450 2D6 (Homo sapiens) (P10635 whole entry, looked up): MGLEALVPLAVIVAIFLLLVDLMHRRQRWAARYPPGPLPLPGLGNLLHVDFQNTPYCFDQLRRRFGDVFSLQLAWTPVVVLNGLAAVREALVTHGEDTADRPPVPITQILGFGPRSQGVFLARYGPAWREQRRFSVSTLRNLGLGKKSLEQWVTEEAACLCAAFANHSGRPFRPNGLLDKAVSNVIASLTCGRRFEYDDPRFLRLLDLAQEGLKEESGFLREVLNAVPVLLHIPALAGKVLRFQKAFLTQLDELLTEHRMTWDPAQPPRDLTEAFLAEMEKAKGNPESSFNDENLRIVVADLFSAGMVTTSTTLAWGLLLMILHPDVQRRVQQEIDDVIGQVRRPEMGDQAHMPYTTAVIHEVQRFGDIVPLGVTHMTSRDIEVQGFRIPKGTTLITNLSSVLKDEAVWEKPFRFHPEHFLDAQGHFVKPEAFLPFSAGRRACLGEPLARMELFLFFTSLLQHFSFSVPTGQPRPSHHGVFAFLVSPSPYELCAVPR
Outline: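 Cell-free P450-Glo system: CYP2D6 with proluciferin substrate was pre-incubated with compound for 10 min, then reacted with NADPH regeneration for 1 h at room temperature. Luciferin product was detected after 20 min, and data were reported as relative luminescence units.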

[9] = molecular target: Cytochrome P450 2C19 (Homo sapiens) (UniProt P33261); test: Cytochrome P450 Family 2 Subfamily C Member 19 (CYP2C19) small molecule antagonists: luciferase reporter qHTS assay (AID 1671197); also: nearly all actives have a fitted effect of over 65% in size; also: potency is read from the fitted curve at half-maximal effect; as to activity change, negative = inhibition: series mostly up to about 120 µM
Sequence of Cytochrome P450 2C19 (Homo sapiens) (P33261 whole entry, looked up): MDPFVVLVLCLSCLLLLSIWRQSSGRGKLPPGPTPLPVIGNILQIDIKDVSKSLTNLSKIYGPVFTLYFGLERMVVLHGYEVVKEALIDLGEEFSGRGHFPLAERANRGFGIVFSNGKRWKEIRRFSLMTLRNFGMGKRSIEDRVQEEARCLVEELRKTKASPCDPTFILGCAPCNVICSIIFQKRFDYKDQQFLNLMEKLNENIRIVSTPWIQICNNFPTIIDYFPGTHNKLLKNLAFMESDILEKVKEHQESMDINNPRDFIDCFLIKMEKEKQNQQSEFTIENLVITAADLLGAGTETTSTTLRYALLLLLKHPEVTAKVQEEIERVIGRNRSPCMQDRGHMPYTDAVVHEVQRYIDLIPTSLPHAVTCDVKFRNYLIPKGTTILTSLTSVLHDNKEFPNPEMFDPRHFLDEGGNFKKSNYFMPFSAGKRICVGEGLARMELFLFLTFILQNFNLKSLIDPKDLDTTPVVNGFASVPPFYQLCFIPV
Outline: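 Light output is proportional to CYP2C19 activity: proluciferin substrate is converted to luciferin, then detected by a luciferin detection reagent that also stops the 1 h, 37C NADPH-driven reaction. Ketoconazole serves as positive control.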

[10] = molecular target: Cytochrome P450 2C9 (Homo sapiens) (UniProt P11712); test: Cytochrome P450 Family 2 Subfamily C Member 9 (CYP2C9) small molecule antagonists: luciferase reporter qHTS assay (AID 1671198); also: nearly all actives have a fitted effect of over 50% in size; also: potency is read from the fitted curve at half-maximal effect; as to activity change, negative = inhibition: series mostly up to about 120 µM
Sequence of Cytochrome P450 2C9 (Homo sapiens) (P11712 whole entry, looked up): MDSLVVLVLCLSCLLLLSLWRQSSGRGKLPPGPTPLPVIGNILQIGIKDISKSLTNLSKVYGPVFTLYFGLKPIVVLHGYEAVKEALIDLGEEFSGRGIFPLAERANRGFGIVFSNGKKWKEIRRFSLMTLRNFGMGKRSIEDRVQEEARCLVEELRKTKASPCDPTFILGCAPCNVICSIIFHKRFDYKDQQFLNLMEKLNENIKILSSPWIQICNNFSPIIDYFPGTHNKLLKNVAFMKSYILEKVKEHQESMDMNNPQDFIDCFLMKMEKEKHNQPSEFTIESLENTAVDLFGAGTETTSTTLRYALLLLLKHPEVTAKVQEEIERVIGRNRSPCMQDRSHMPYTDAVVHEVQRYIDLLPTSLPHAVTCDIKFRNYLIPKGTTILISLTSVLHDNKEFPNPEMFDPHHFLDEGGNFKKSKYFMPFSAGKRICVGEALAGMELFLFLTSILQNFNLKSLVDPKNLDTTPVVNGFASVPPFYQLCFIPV
Outline: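 Enzyme-substrate mix preincubated with compound 10 min at room temperature; reaction started with NADPH regeneration solution, 1 h 37C. Luminescent luciferin product read after 20 min detection reagent.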

[11] = molecular target: Cytochrome P450 1A2 (Homo sapiens) (UniProt P05177); test: Cytochrome P450 Family 1 Subfamily A Member 2 (CYP1A2) small molecule antagonists: luciferase reporter qHTS assay (AID 1671199); also: nearly all actives have a fitted effect of over 50% in size; also: potency is read from the fitted curve at half-maximal effect; as to activity change, negative = inhibition: series mostly up to about 120 µM
Sequence of Cytochrome P450 1A2 (Homo sapiens) (P05177 whole entry, looked up): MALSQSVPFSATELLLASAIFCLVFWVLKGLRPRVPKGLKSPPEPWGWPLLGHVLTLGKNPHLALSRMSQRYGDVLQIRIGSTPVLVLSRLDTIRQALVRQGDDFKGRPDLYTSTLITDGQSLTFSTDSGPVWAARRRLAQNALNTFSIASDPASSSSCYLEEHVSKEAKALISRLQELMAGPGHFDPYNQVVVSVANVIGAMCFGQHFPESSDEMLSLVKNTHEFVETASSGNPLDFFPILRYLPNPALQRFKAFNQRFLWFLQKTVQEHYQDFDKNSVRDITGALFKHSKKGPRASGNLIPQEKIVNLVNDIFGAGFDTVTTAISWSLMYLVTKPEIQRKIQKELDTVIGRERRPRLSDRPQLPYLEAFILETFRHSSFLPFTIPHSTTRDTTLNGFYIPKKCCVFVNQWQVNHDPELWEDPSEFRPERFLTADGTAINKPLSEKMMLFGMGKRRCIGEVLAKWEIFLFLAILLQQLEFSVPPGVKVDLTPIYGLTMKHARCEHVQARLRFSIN
Outline: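 P450-Glo CYP1A2 enzyme–proluciferin substrate mix with compound 10 min at room temperature, then NADPH regeneration 1 h at room temperature. Luciferin detection reagent added, luminescence read after 20 min; furafylline positive control.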

[12] = molecular target: Voltage-gated inwardly rectifying potassium channel KCNH2 (Homo sapiens) (UniProt Q12809); test: Human Ether-a-go-go-Related Gene (hERG) channel small molecule antagonists: fluorescence cell-based qHTS assay (AID 1671200)
Sequence of Voltage-gated inwardly rectifying potassium channel KCNH2 (Homo sapiens) (Q12809 whole entry, looked up): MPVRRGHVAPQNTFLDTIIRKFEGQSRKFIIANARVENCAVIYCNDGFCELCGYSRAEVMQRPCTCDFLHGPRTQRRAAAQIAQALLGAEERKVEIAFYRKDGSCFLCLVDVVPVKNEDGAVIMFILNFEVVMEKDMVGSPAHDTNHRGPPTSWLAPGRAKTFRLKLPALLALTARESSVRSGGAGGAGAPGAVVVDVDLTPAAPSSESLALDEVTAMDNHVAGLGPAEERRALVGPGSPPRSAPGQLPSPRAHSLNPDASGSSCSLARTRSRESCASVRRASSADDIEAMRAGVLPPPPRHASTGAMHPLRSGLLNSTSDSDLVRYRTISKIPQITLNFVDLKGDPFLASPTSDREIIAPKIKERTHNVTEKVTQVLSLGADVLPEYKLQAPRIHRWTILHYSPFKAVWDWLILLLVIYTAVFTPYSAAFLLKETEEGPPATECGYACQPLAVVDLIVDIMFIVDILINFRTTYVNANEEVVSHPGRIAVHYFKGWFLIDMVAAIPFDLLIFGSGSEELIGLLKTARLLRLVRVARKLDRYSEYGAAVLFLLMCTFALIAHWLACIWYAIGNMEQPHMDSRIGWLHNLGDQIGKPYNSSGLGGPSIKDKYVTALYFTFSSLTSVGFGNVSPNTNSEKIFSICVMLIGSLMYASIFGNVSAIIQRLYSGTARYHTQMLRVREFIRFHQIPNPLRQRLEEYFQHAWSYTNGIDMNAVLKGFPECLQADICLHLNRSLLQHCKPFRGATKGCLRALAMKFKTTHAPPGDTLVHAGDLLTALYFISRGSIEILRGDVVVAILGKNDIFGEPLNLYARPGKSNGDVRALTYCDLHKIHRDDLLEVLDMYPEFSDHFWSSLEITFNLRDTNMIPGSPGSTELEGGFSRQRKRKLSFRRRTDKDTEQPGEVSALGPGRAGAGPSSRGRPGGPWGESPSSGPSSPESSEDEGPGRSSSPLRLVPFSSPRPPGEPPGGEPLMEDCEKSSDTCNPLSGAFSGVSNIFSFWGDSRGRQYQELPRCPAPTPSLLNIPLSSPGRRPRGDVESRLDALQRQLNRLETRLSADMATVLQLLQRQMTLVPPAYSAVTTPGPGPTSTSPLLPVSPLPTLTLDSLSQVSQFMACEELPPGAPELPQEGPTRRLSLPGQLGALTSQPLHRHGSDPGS
Outline: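 Quantitative HTS in hERG-U2OS cells: thallium entry through the channel reports activity, read as continuous 480/540 nm fluorescence over 2 min after stimulus addition.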

[13] = molecular target: Cytochrome P450 3A4 (Homo sapiens) (UniProt P08684); test: Cytochrome P450 Family 3 Subfamily A Member 4 (CYP3A4) small molecule antagonists: luciferase reporter qHTS assay (AID 1671201)
Sequence of Cytochrome P450 3A4 (Homo sapiens) (P08684 whole entry, looked up): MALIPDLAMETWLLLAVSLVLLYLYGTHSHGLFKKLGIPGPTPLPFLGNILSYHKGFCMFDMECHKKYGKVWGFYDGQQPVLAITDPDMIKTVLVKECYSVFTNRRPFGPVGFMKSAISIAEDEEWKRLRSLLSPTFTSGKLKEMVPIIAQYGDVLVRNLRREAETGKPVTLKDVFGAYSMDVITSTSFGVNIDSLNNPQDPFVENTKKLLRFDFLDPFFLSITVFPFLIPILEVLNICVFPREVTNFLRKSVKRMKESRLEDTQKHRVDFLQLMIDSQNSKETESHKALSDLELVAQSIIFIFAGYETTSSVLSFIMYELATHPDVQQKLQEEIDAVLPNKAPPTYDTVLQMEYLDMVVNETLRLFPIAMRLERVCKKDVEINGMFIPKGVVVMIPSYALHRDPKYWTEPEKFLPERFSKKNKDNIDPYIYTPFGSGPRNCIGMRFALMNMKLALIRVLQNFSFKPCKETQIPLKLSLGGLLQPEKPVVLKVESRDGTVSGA
Outline: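 Inhibition of CYP3A4 is measured as loss of light: the enzyme converts a proluciferin substrate to luciferin, detected luminescently. Reaction ran 1 h at room temperature with NADPH regeneration after a 10 min compound preincubation.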

[14] = molecular target: Nuclear receptor subfamily 1 group I member 2 (Rattus norvegicus) (UniProt Q9R1A7); test: Rat pregnane X receptor (rPXR) activation by small molecules, qHTS assay (AID 1346983); details: rPXR luciferase reporter cells, One-Glo luminescence, 24 h; max activation: active compounds read high; also: nearly all actives have a fitted effect of over 20% in size
Sequence of Nuclear receptor subfamily 1 group I member 2 (Rattus norvegicus) (Q9R1A7 whole entry, looked up): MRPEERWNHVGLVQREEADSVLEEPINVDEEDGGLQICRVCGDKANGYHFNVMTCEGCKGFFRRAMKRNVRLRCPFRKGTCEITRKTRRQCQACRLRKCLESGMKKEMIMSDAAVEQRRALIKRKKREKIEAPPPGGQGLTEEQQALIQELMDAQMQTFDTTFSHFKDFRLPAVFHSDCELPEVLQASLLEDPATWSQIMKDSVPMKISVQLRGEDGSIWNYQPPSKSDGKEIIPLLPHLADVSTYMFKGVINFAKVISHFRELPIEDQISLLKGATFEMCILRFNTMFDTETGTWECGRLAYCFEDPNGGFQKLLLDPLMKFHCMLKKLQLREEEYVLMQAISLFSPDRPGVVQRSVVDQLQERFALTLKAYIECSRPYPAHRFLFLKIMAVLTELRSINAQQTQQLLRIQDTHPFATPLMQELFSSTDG
Outline: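 Luminescent readout (One-Glo luciferase, 30 min room temperature) followed 24 hr compound treatment at 37 C of rPXR cells plated 2,000 per well and preincubated 5hr; qHTS format with compounds delivered in DMSO.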

[15] = molecular target: Nuclear receptor subfamily 1 group I member 2 (Homo sapiens) (UniProt O75469); test: CYP3A4 induction through human pregnane X receptor (PXR) by small molecules, qHTS assay (AID 1346984); also: nearly all actives have a fitted effect of over 40% in size
Outline: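 DPX-2 HepG2 cells carrying a PXR response element and CYP3A4-promoter luciferase construct, treated with compounds 24 hr at 37C. Then P450-Glo CYP3A4 Luciferin-IPA substrate (3uM final) for 3 hr at 37C, One-Glo added, luminescence read.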

[16] = molecular target: Nuclear receptor subfamily 1 group I member 2 (Homo sapiens) (UniProt O75469); test: Human pregnane X receptor (PXR) activation by small molecules, qHTS assay (AID 1346985); also: nearly all actives have a fitted effect of over 40% in size
Outline: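 DPX-2 cells (HepG2 co-transfected with a PXR response element and a CYP3A4-promoter luciferase construct) were seeded at 2,000 per well, rested 5 hr at 37C, then exposed to DMSO-dissolved compounds for 24 hr. Activation was read as luciferase luminescence.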
% is scaled to controls: 0 for no effect and ±100 for the full control effect.

CNc1ncnc2nc[nH]c12
inactive: outcome [1] | Potency [2] | outcome [3] | Potency [4] | outcome [5] | outcome [6] | Potency [8] | Potency [9] | Potency [10] | Potency [11] | Potency [12] | Potency [13]
active: Potency [7] 9.86 µM

CCCCC=O
inactive: outcome [1] | Potency [2] | outcome [3] | Potency [4] | outcome [5] | outcome [6] | Potency [7] | Potency [8] | Potency [11] | Potency [12] | Potency [13]
active: Potency [9] 71 µM | Potency [10] 79.6 µM

CN(C)CCn1nnnc1SCC1=C(C(=O)O)N2C(=O)[C@@H](NC(=O)Cc3csc(N)n3)[C@H]2SC1
inactive: outcome [1] | Potency [2] | outcome [3] | Potency [4] | outcome [5] | outcome [6] | Potency [7] | max activation [14] 14.1% | Potency [15] | Potency [16] | Potency [10] | Potency [11] | Potency [12] | Potency [13]

O=c1[nH]c2ccccc2c(=O)n1CCCl
inactive: outcome [1] | Potency [2] | outcome [3] | Potency [4] | outcome [5] | outcome [6] | Potency [7] | Potency [8] | Potency [9] | Potency [10] | Potency [12] | Potency [13]
active: Potency [11] 5.49 µM

COc1cc(O)cc(O)c1
inactive: outcome [1] | Potency [2] | outcome [3] | Potency [4] | outcome [5] | outcome [6] | Potency [7] | max activation [14] -1.94% | Potency [15] | Potency [16] | Potency [8] | Potency [10] | Potency [12]
active: Potency [9] 30.9 µM

CCCCOCC(C)OCC(C)O (stereo unspecified)
inactive: outcome [1] | Potency [2] | outcome [3] | Potency [4] | outcome [5] | outcome [6] | Potency [9] | Potency [10] | Potency [11] | Potency [12] | Potency [13]
active: Potency [7] 27.9 µM | Potency [8] 29 µM

NC(=S)Nc1cccc2ccccc12
inactive: activation [1] -0.377% [at 5.23 µM] | activity change, negative = cytotoxicity [2] -0.344% [at 8.39 µM] | caspase activation [3] 1% [at 8.39 µM] | activity change, negative = cytotoxicity [4] -1.57% [at 8.39 µM] | caspase-3/7 activation [5] 0.137% [at 8.39 µM] | activity change, negative = cytotoxicity [6] -1.33% [at 8.39 µM] | activation [7] -0.9% [at 8.39 µM] | activity change, negative = inhibition [9] -10% [at 10.5 µM] | activity change, negative = inhibition [10] -2.82% [at 10.5 µM] | activity change, negative = inhibition [11] -26.4% [at 10.5 µM] | activity change, negative = inhibition [12] 1.12% [at 6.97 µM] | activity change, negative = inhibition [13] 1.29% [at 10.5 µM]
active: Potency [8] 2.01 µM

CC(C)(O)Cc1ccccc1
inactive: outcome [1] | Potency [2] | outcome [3] | Potency [4] | outcome [5] | outcome [6] | Potency [7] | Potency [8] | Potency [9] | Potency [10] | Potency [11] | Potency [12] | Potency [13]
